D3 ag – agonists of human D3 dopamine receptor | P35462 | actives 0.58% (n = 410,000) | max activation, % | D3R DiscoveRx beta-arrestin cells, luminescence, 90 min; in the data active = max activation above about 30%; also: 0% is about no effect
Target sequence (P35462 whole entry, looked up): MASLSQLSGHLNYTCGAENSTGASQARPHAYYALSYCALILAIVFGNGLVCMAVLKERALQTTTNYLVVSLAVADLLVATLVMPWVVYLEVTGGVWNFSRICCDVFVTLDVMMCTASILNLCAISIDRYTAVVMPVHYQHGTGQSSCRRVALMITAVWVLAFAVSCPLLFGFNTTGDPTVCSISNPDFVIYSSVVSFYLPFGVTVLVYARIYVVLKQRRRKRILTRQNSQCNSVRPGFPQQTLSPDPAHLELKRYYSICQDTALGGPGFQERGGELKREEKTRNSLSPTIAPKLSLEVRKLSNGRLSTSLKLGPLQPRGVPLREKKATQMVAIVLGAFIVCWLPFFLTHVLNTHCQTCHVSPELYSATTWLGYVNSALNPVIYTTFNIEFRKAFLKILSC
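Agonist mode: compounds and dopamine controls were applied to plated cells for 90 min at 37 degrees C after an overnight attachment at 1500 cells/well. Luminescent read-out followed 30 - 60 minutes at room temperature with DiscoveRx detection reagent.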
D3 antag – D3 dopamine receptor (human) antagonism. P35462. D3R cells, DiscoveRx beta-arrestin luminescence, antagonist mode; hits give low values. max response, negative = inhibition, %. actives 2.5% (n = 360,000). AID 652054; in the data active = max response below about -50%; inconclusive = no clear call, values can overlap the other calls; also: % is scaled to controls: 0 for no effect and ±100 for the full control effect
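Cells expressing the human receptor were seeded at 1500 cells/well, incubated overnight at 37 degrees C in 5% CO2, then exposed to library compounds with dopamine controls for 90 minutes at 37 degrees C before luminescent detection.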
Giardia kill – kills Giardia lamblia; activity change, % at 7.66 µM, hits read low; Giardia lamblia trophozoite viability; actives 0.15% (n = 340,000); in the data active = activity change below about -80%; inconclusive = between about -30% and that limit;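 also: parasites exposed to compound for two days anaerobically before the ATP read; % is scaled to controls: 0 for no effect and ±100 for the full control effect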
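Compounds were tested on trophozoites seeded at 100 cells/well and held 48 hrs at 37 deg C anaerobically. An ATP-based luminescent kit measured the remaining live cells.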
B2AR arrestin – beta2AR (human) beta-arrestin recruitment activity; P07550; beta-arrestin recruitment to beta2AR, cell-based reporter; Potency, µM (titrated, usually from 46.1 µM), for the others: at the highest dose activation, actives largely listed as activators; actives 0.02% (n = 330,000); AID 492947; active = well fitted activation curve with a large enough effect; inconclusive = small, poorly fitted or top-dose-only effect;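 also: potency is read from the fitted curve at half-maximal effect; 0% = DMSO controls and full agonism = EC100 isoproterenol or metaproterenol; nearly all actives have a fitted effect of over 65% in size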
An asterisk follows results filed as active. Sampled rows, rich in hits. Any-hit rate of the full collection: about 2.8%.

How did CCC(=O)N1CCc2cc(S(=O)(=O)NCCN3CCC(C)CC3)ccc21 do in these assays?
D3 ag: 1; D3 antag: -90*; Giardia kill: -10; B2AR arrestin: 0%

Results for CCN(c1ccccc1)S(=O)(=O)c1cccc(C(=O)NCC(c2cccs2)N(C)C)c1 (stereo not drawn) ?
D3 ag: -14; D3 antag: -56*; Giardia kill: -14; B2AR arrestin: 0%

What do the screens show for `COc1ccccc1N1CCN(C(=O)CCc2c[nH]c3ccccc23)CC1`?
D3 ag: -2; D3 antag: -6; Giardia kill: -14; B2AR arrestin: 0%

What do the screens show for `O=C(c1cccc([N+](=O)[O-])c1)N1CCN(S(=O)(=O)/C=C/c2ccccc2)CC1`?
D3 ag: 1; D3 antag: 10; Giardia kill: 26; B2AR arrestin: 0%

Results for CCN(CC)C(=O)CSc1nnc2[nH]c(=O)cc(C)n12 ?
D3 ag: -7

Results for Cc1[nH]n2c(=O)c3c(nc2c1-c1ccccc1)CCC3 ?
D3 ag: -29; D3 antag: inconclusive; Giardia kill: -2; B2AR arrestin: 0%

Results for COc1cc(Cl)ccc1OC1(C)CCN(Cc2ccccc2OC(F)F)C1 (stereo not drawn) ?
D3 ag: -18; D3 antag: inconclusive

Results for COc1cc(Cl)ccc1OC1(C)CCN(Cc2ccc(-c3ccccn3)cc2)C1 (stereo not drawn) ?
D3 ag: 45*; D3 antag: inconclusive

Results for COc1ccccc1NC(=O)c1nnn(Cc2ccccc2)c1NC(=O)C(F)(F)F ?
D3 ag: -13; D3 antag: -22; Giardia kill: 2; B2AR arrestin: 0%

How did O=C(CSc1n[nH]c(-c2ccccc2Cl)n1)N1CCN(c2ccccc2F)CC1 do in these assays?
D3 ag: -5

Results for O=C(NC(c1ccc(F)cc1)c1ccc2ccccc2n1)C1CCN(Cc2ccc3ccccc3n2)CC1 (stereo not drawn) ?
D3 ag: -15; D3 antag: -53*

How did Cc1cc(C)c(NC(=O)Cn2c(=O)oc3cc(S(=O)(=O)N4CCCCCC4)ccc32)c(C)c1 do in these assays?
D3 ag: -10

What do the screens show for `CC1CN(CCOc2ccccc2C(C)C)CC(C)O1` (stereo not drawn)?
D3 ag: -26; D3 antag: -69*; Giardia kill: inconclusive; B2AR arrestin: 0%

Results for CC(=O)/C(=N\Nc1ccccc1)Sc1nnc(-c2ccccc2)n1-c1ccccc1 ?
D3 ag: -6; D3 antag: -97*; Giardia kill: 0; B2AR arrestin: -1%

Results for CCN(C(=O)Nc1cn(CC(C)C)c(=O)c2ccccc12)c1cc(C)ccc1C ?
D3 ag: -2

What do the screens show for `COC(=O)c1c(-c2ccc(OC)cc2)oc2ccc(-c3cc(OC)c(OC)c(OC)c3)cc12`?
D3 ag: 35*; D3 antag: 77; Giardia kill: 30

Results for CCN1CCN(c2csc3ccc(Br)cc3c2=O)CC1 ?
D3 ag: 7

Results for CN(C)CCNc1nc(-c2ccccc2)nnc1C(F)(F)F ?
D3 ag: 3; D3 antag: -51*; Giardia kill: -9; B2AR arrestin: -1%

What do the screens show for `Cc1cc(O)c(C(C)C)cc1C1(c2cc(C(C)C)c(O)cc2C)OC(=O)c2ccccc21`?
D3 ag: 61*; D3 antag: 108; Giardia kill: 16; B2AR arrestin: inconclusive

How did COc1cccc(OC)c1OCC(O)CN1CCN(c2ccc(F)cc2)CC1 (stereo not drawn) do in these assays?
D3 ag: -15; D3 antag: -77*; Giardia kill: 4; B2AR arrestin: -1%

What do the screens show for `CCOC(=O)c1[nH]c(C)c(CCC(=O)Nc2cc(Cl)ccc2C)c1C`?
D3 ag: -11

How did CN(C)S(=O)(=O)c1ccc(Cl)c(NC(=O)CN2CCc3ccccc3C2)c1 do in these assays?
D3 ag: 74*; D3 antag: 2; Giardia kill: -10; B2AR arrestin: 0%

How did Cc1ccc(C)c(N2CCN(CCCNC(=O)c3cnn(-c4ccc(F)cc4)c3C3CCN(C(=O)OC(C)(C)C)CC3)CC2)c1 do in these assays?
D3 ag: -19

What do the screens show for `Cc1ccc(/C=C/C(=O)c2ccccc(=O)c2O)c(C)c1`?
D3 ag: 2; D3 antag: -9; Giardia kill: 9; B2AR arrestin: inconclusive

How did Cc1noc(C)c1C(=O)OCC(=O)Nc1cccc(S(=O)(=O)N(C)C)c1 do in these assays?
D3 ag: 0; D3 antag: 0; Giardia kill: 2; B2AR arrestin: -1%

Results for CC1CCN(CCc2nc3cc(NS(=O)(=O)c4ccc(F)cc4)ccc3n2C)CC1 ?
D3 ag: 1; D3 antag: -70*; Giardia kill: 1; B2AR arrestin: 0%

What do the screens show for `CCCOc1ccc(C(=O)N2CCCC2C(=O)O)cc1` (stereo not drawn)?
D3 ag: 1; D3 antag: -61*; Giardia kill: 14; B2AR arrestin: 1%

How did CCOC(=O)c1c(-c2ccc(C)o2)csc1NC(=S)NC(=O)N(C)C do in these assays?
D3 ag: 1; D3 antag: -55*; Giardia kill: -1; B2AR arrestin: 0%

Results for C[C@H](CO)N1C[C@H](C)[C@@H](CN(C)C(=O)Nc2ccc(C(F)(F)F)cc2)Oc2ccc(NS(=O)(=O)c3cccs3)cc2C1=O ?
D3 ag: 30*; D3 antag: 12; Giardia kill: 47; B2AR arrestin: 0%

What do the screens show for `Cc1ccc(NS(=O)(=O)c2ccc3nc(-c4ccccc4)[nH]c3c2)c(Cl)c1`?
D3 ag: 8

Results for CCOC(=O)C1CCN(CC(=O)N2CCCc3c2c(=O)oc2ccc(OCc4ccccc4)cc32)CC1 ?
D3 ag: -22

How did C=C[C@]1(C)C[C@@H](OC(=O)CO)[C@]2(C)[C@H](C)CC[C@]3(CCC(=O)[C@H]32)[C@@H](C)[C@@H]1O do in these assays?
D3 ag: 6

Results for Cc1cccc(-n2cnc3cc(C(=O)NC4CCCCCC4)ccc32)c1 ?
D3 ag: -21

What do the screens show for `Cc1ccc(-c2cnc(C(O)c3c(C)cccc3C)[nH]2)cc1` (stereo not drawn)?
D3 ag: -12; D3 antag: -55*

How did CCn1c(=O)c([N+](=O)[O-])c(NCCN(C)C)c2ccccc21 do in these assays?
D3 ag: -22; D3 antag: -59*; Giardia kill: 5; B2AR arrestin: -1%

Results for COc1ccc([N+](=O)[O-])cc1NC(=O)c1cn(-c2ccc(Cl)cc2)c(=O)c2ccccc12 ?
D3 ag: -2; D3 antag: -53*; Giardia kill: -7; B2AR arrestin: -1%

How did Cc1nn(-c2ccccc2)c2c1N(CC(=O)NCc1ccc(N(C)C)cc1)C(=O)CS2 do in these assays?
D3 ag: -6

Screening results as filed in PubChem BioAssay.
